The campaign covered roughly 360,000 compounds. About 11,000 (3.1%) were called active. Cut-off read from the data, not from the text of the source: active = activity change below about -30%; inactive = the rest. What follows is part of a selection rich in actives, with near analogues and random picks from the rest.
Biological target: D(1A) dopamine receptor (Homo sapiens) (UniProt P21728)
Assay: Antagonist of Human D 1 Dopamine Receptor: qHTS
Conditions: HEK293 TREx D1 cells, calcium flux, dopamine EC80; at 10 µM; stronger effect = lower value
Source text: Dopamine receptors (DARs) are involved in the etiology and/or therapy of a number of neuropsychiatric and endocrine disorders. For instance, all receptor-based antiparkinsonian drugs work via stimulating the […] DAR subtype whereas all FDA-approved antipsychotic agents are antagonists of this receptor. […] There are three different types of allosteric modulators that we are seeking, two of which will stimulate or augment receptor signaling, allosteric agonists and potentiators, while the third, allosteric antagonists, will attenuate receptor signaling. The present primary screening assay measures compound antagonism after an EC80 addition of dopamine by tracking calcium flux in a […], inducible Hek293 Trex D1 cell line. NIH Chemical Genomics Center [NCGC] NIH Molecular Libraries Probe Centers Network [MLPCN] MLPCN Grant: NS064831-01 Assay Submitter (PI): David Sibley
Freshly passaged cells are plated in 1536 well black, clear bottom plates at a density of 4000 cells/well in 3 ul of complete media containing 1x tetracycline inducer. After an overnight incubation at 30 C in 5% CO2, cells are loaded with 2 ul of the no wash Calcium Assay Kit (ABD Bioquest) and incubated at room temperature for 30 to 90 minutes. Agonist read: A 10 cycle (1 second/cycle) baseline measurement is taken and then the FDSS online 1536 pintool delivers 23 nl of compound library (as well as dopamine controls) to the plate. The plate is measured for kinetically at 1 cycle/sec for 180 seconds. Following the 180 second read, 1 ul of an EC80 (negative modulation assay) is delivered by an onboard pipette head. Measurements are taken kinetically for an additional 180 seconds.
% is set by controls: 0 for no effect and ±100 for the full control effect.

Chain of D(1A) dopamine receptor (Homo sapiens) (P21728 whole entry, looked up): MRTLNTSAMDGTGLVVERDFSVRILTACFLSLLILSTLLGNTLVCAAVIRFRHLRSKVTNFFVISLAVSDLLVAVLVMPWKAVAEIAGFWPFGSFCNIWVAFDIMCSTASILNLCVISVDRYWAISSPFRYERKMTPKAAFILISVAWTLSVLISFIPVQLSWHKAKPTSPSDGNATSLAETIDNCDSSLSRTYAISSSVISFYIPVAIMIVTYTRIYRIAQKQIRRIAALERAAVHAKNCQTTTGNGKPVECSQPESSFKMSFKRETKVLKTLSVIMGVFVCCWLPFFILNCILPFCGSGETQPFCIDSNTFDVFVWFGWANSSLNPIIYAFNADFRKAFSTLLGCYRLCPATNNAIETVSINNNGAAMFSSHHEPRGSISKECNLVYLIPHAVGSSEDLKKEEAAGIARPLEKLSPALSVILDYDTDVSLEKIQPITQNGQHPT

Activity change, negative = inhibition, inactive:
Cc1n[nH]c(C)c1S(=O)(=O)N1CCCC(C(=O)NCC2COc3ccccc3O2)C1 (stereo not given) 4.33%, COc1cccc(NC(=O)CN(C)C(=O)/C=C/c2cc(OC)ccc2OC)c1 24.2%, O=C(c1ccc(Cl)cc1)c1ccc(OCC(O)CN2CCCCC2)cc1 (stereo not given) -13.7%, CSc1ccc(CCNC(=O)c2cnn(-c3ccccc3)c2-n2cccc2)cc1 1.42%, CC1CCCCN1Cc1c(O)ccc2c(=O)c(-c3cccc(Cl)c3)c(C(F)(F)F)oc12 (stereo not given) 8.91%, CC(C)Cn1c(-c2ccc(S(=O)(=O)N3CCOCC3)cc2)csc1=Nc1cc(Cl)ccc1Cl -0.499%, O=C(CSc1n[nH]c(-c2ccccc2)n1)N1CCCCC1 -15.7%, CC(C)N(Cc1ccccc1)C(=S)Nc1ccc(OC(F)F)cc1 -4.75%, COc1ccccc1CNC(=O)CCn1c(=O)c2ccccc2n(CC(=O)Nc2ccc(Br)cc2F)c1=O 0.197%, Cc1cc(OCC(=O)Nc2ncn[nH]2)c(C)c(C)c1Br 3.31%, COc1ccc(Cn2cc(C(=O)c3ccc(C)cc3)c(=O)c3cc(OC)c(OC)cc32)cc1 -0.034%, Cc1ccc(C(=O)Nc2cc3c(cc2N2CCCC2)n(C)c(=O)c(=O)n3C)cc1 16%, Cc1nc(SCc2ccc(F)cc2)c([N+](=O)[O-])[nH]1 8.5%, CSCCC(NC(=O)c1ccccc1)C(=O)N1CCN(Cc2ccc(Cl)cc2)CC1 (stereo not given) 18.2%, O=S(=O)(NCCOc1cccc2cccnc12)c1ccc(F)cc1 6.87%, Cc1cccc(NC(=O)Cn2c(C(F)(F)F)nc3ccccc32)c1C -9.8%, COc1ccccc1NC(=O)c1cc(C2CC2)nc2c1c(C)nn2-c1ccc(C)cc1 3.81%, Cc1ccc(N(C(=O)Cc2cccs2)C(C(=O)NCC2CCCO2)c2ccncc2)cc1 (stereo not given) -0.595%, O=C(CCC1N=C2c3ccccc3N=C(SCc3ccccc3F)N2C1=O)NCCc1ccccc1 (stereo not given) 14.5%, COc1ccc(C2/C(=C(/O)c3ccccc3)C(=O)C(=O)N2c2ncccn2)cc1OC (stereo not given) 2.93%, COc1ccc(CNC(=O)C2CC(c3ccc(C(F)(F)F)cc3)=NO2)cc1 (stereo not given) -1.82%, CCOc1ccc(OCC)c(NS(=O)(=O)c2ccc3[nH]c(=O)ccc3c2)c1 -7.27%, Cc1nc(-c2ccc(F)cc2)c(CC(=O)Nc2cccc(S(=O)(=O)N3CCOCC3)c2)s1 4.46%, Cc1cc2c(cc1S(=O)(=O)CCC(=O)Nc1ccc(OC(F)(F)F)cc1)OCC(=O)N2 -0.986%, CCOc1ccc(S(=O)(=O)N2CCCCCC2)c2ccccc12 1.18%, CSc1nn(Cc2cccc(C)c2)c(N)c1S(=O)(=O)c1ccccc1 -16.3%, CCCCN(CC)CCCNC(=O)c1nn(C)c2c1CSc1ccccc1-2 13%, CCOc1ccccc1/C=N/NC(=O)CNC(=O)COc1ccccc1 -1.88%, Cc1ccc(C)c(Cn2c(CCCNC(=O)C3CCCCC3)nc3ccccc32)c1 -4.99%, COc1ccc(CNc2ccc3c(c2)CCC3)cc1OC 9.59%, Cc1ccc(C2c3[nH]c4ccccc4c3CCN2C(=O)c2cccc(C)c2)cc1 (stereo not given) -0.549%, COc1ccc(C(=O)COC(=O)c2ccc3ccccc3n2)cc1 -5.41%, O=C(COc1ccccc1F)OCc1cc(=O)n2nc(C3CCCCC3)sc2n1 11%, COc1cccc2cc(-c3nc(Cl)c4c5c(sc4n3)CC(C)CC5)c(=O)oc12 (stereo not given) 7.27%, CC(C)c1ccc(NC(=O)NC2CCCCC2)cc1 -4.57%, O=C(CN1CCCCC1)Nc1ccccc1C(=O)NC1CC1 6.93%, CC(C)c1ccc(NC(=O)Cn2ncc3ccccc32)cc1 -8.47%, Cc1ccccc1CNC(=O)C1CCCN(S(=O)(=O)N(C)c2ccc(F)cc2)C1 (stereo not given) -10.3%, CCCSc1ncc(Cl)c(C(=O)Nc2sc3c(c2C(=O)NCCOC)CCCC3)n1 3.43%, Cn1c(SCc2ccc(F)cc2)nnc1-c1ccncc1 5.13%, C[C@H](NC(=O)C1CC(=O)N(c2ccc3c(c2)OCCO3)C1)C(=O)N1CCC(C(=O)O)CC1 (stereo not given in full) 9.3%, COc1ccc(-c2csc(-c3c(N)c(C(=O)c4ccc(OC)c(OC)c4)n4ccccc34)n2)cc1 -1.18%, COC(=O)c1sccc1S(=O)(=O)N(CC(=O)Nc1ccc(C)c(F)c1)c1ccc(C)c(C)c1 -13.6%, COC(=O)c1cccc(Cn2nnc3sc4c(c3c2=O)CCC(C(C)(C)C)C4)c1 (stereo not given) 7.77%, CCOc1ccccc1CNS(=O)(=O)c1cc(-c2cc(C)no2)ccc1C 50.5%, COc1ccc(-n2ccn(CC(=O)Nc3ccc(C)c(C)c3)c(=O)c2=O)cc1OC -0.573%, Cn1ccc2cc(S(=O)(=O)N3CCCC(C(=O)NCc4ccccc4F)C3)ccc21 (stereo not given) -17.1%, NS(=O)(=O)c1ccc(CNC(=O)c2cnccn2)cc1 9.99%, COc1ccc2[nH]c(C)c(CCN(Cc3cccs3)C(=S)Nc3ccccc3OC)c2c1 -1.49%, CCCCOc1ccc(CNC(=O)c2ccc3c(c2)N(C)C(=O)C2CCCCN32)cc1 (stereo not given) 20.7%, CCOc1ccc(CNC(=O)c2ccc(CS(=O)c3ccccc3)o2)cc1 (stereo not given) -7.56%, Cc1ccc(CCNC(=O)c2ccc(CS(=O)(=O)Cc3cccc(C)c3)o2)cc1 -10.5%, COc1ccc2cc(CNc3ccc(OC)c(OC)c3)c(=O)n(CC(=O)Nc3ccccc3F)c2c1 -14.2%, CCCC(=O)Nc1cc2nn(-c3ccccc3)nc2cc1C -6.53%, CCc1ccc2ncc3c(-c4ccc(C)cc4)nn(CC(=O)NCc4ccccc4)c3c2c1 -13.5%, CCOc1ccccc1NC(=O)CCN1CCN(S(=O)(=O)c2ccc(OC)cc2)CC1 -3.32%, CCC(=O)N1c2ccccc2CC1C(=O)N1CCN(c2ccccc2F)CC1 (stereo not given) 10.1%, CN1CCN(CCC(=O)N/N=C/C=C2\N(C)c3ccccc3C2(C)C)CC1 -8.35%, CCc1nc2onc(C)c2c(=O)n1CC(=O)O 10.4%, Cc1ccc(Cn2c(=O)n(CCCC(=O)NCc3ccccc3Cl)c(=O)c3ccccc32)cc1 5.86%, Cc1c(CNC(C)c2ccccc2)c(C(=O)O)c(C)n1Cc1c(F)cccc1Cl (stereo not given) 18.6%, CCCS(=O)(=O)c1c(Nc2ccccc2C)sc(C(=O)c2ccccc2)c1N 0.973%, COc1ccc(CNC(=O)CC2Oc3ccc(C)cc3NC2=O)cc1 (stereo not given) 14%, Cc1ccc(-n2c3nc(=O)[nH]c(=O)c-3cc3c(Cl)cccc32)cc1 7.04%, CC(Nc1nc(N2CCN(CCO)CC2)nc2ccccc12)c1ccccc1 (stereo not given) 2.98%, Cc1ccc(-c2nc(SCc3ccc(Br)cc3)n3[nH]c(=O)cc3n2)cc1 -5.43%, CCC(=O)c1ccc(OCC(=O)Nc2ccc(N3CCCCC3)cc2)cc1 16.6%, CCOC(=O)N1CCc2c(sc3c2C(=O)NC(c2ccccc2F)N3)C1 (stereo not given) 4.82%, O=C(CN1C(=O)COc2ccc(S(=O)(=O)N3CCOCC3)cc21)N1CCN(c2cccc(Cl)c2)CC1 -5.01%, O=S(=O)(NC1CC1)c1ccc2c3c(cccc13)CC2 -23.6%, COCCCNC(=O)/C(C#N)=C/c1c(N2CCCCCC2)nc2ccccn2c1=O 13.8%

Activity change, negative = inhibition, active:
COc1ccccc1CNS(=O)(=O)c1cc2c3c(c1)CCC(=O)N3CCC2 -53%, Cc1ccc(O)c(NC(=S)NC(=O)COc2ccc(Br)cc2)c1 -46.3%, O=C(NCCCN1CCOCC1)c1ccccc1NS(=O)(=O)c1ccc(F)cc1 -51.4%, Cc1cccc(N2CCN(S(=O)(=O)c3ccc(-c4cc(C)no4)s3)CC2C)c1 (stereo not given) -39.9%, O=C(Nc1ccccc1Cc1ccccc1)c1ccc2c(c1)SC1=NS(=O)(=O)CCN12 -30.1%, O=C1C=C(c2ccc(Cl)cc2)C(=O)N1Nc1ccccc1 -47.7%, Cc1cc(C(=O)OCC(=O)c2c(N)n(C)c(=O)n(C)c2=O)c(C)o1 -60.8%, O=C(NCCNc1ccc([N+](=O)[O-])cc1)c1cccc2c(Br)cccc12 -63.4%, COC(=O)C1=C(C(=O)OC)[C@@H]2N(C)c3ccccc3[C@@]23C[C@@H](C(=O)OC)N(C(C)=O)C3=N1 -45.5%, Cc1cc(Cl)c(S(=O)(=O)Nc2ccc3c(c2)OCCO3)cc1OCC(N)=O -35.2%, CN1CCN(c2ccc(S(=O)(=O)Nc3ccccc3)cc2[N+](=O)[O-])CC1 -46.5%, COc1ccc(C(=O)Nc2ccnn2C2CCN(Cc3ccncc3)CC2)cc1 -37.3%, COc1ccc(C(=O)OCC(=O)c2ccc(Cl)s2)c(OC)c1OC -34.5%, CC(NC(=O)c1cc(Sc2ccc(F)cc2F)nc2ccccc12)c1ccccc1 (stereo not given) -44.9%, Cc1ccc(C(C[N+](=O)[O-])c2c(C)cc3ccccn23)cc1 (stereo not given) -51.3%, CC(C)OCCCNc1ncnc2c1[nH]c1ccc(F)cc12 -48.9%, CCOC(=O)c1cc2c(=O)n3ccccc3nc2n(CC2CCCO2)c1=NC(=O)c1ccc(C(C)(C)C)cc1 (stereo not given) -30.2%, Cc1c(C)n(Cc2ccc(Cl)cc2)c2ccc(C(=O)NCCc3ccc(S(N)(=O)=O)cc3)cc12 -36.4%, Cc1cc(C)n(Cc2cnc(N3CCOCC3)s2)n1 -31%

From PubChem BioAssay AID504652 (National Center for Advancing Translational Sciences (NCATS), 2011)
